# Measurements taken from paper PMC8384837, “Expanding the binding specificity for RNA recognition by a PUF domain”.
# Columns and labels:
# Test in all cases: yeast three-hybrid, YBZ-1, SC-Leu-His + 0.5 mM 3-AT, 4 days
# Conditions in all cases: tags: N-Gal4 AD-HA kept; label: inside an RPR1-promoter hybrid RNA with tandem MS2 sites; ssRNA
# PUM1 PUF domain R3-LWL = PUM1 PUF domain R3-LWL (Homo sapiens, UniProt Q14671 828-1176, C935L;R936W;Q939L)
# How it was run: (§1)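 Matching RNA elements and Pumilio-1 PUF domain libraries, randomized at the three base-contacting residues of every repeat, were co-expressed from a centromeric plasmid in strain YBZ-1 (LexA–MS2 coat fusion, HIS3 reporter). The repeat regions were PCR-amplified and Illumina-sequenced from cells grown four days on SC-Leu (input) or SC-Leu-His + 0.5 mM 3-AT (selection). The interaction score is the log change in variant frequency from input to selection. It is computed in log2, with a pseudocount of 1 for absent variants.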
# PUM1 PUF domain R3-EWR = PUM1 PUF domain R3-EWR (Homo sapiens, UniProt Q14671 828-1176, C935E;R936W;Q939R)
# How it was run: as §1
# PUM1 PUF domain R3-APR = PUM1 PUF domain R3-APR (Homo sapiens, UniProt Q14671 828-1176, C935A;R936P;Q939R)
# How it was run: as §1
# PUM1 PUF domain R3-GRC = PUM1 PUF domain R3-GRC (Homo sapiens, UniProt Q14671 828-1176, C935G;Q939C)
# How it was run: as §1
# PUM1 PUF domain R8-RYQ = PUM1 PUF domain R8-RYQ (Homo sapiens, UniProt Q14671 828-1176, N1122R)
# How it was run: as §1
# PUM1 PUF domain R5-TPR = PUM1 PUF domain R5-TPR (Homo sapiens, UniProt Q14671 828-1176, C1007T;R1008P;Q1011R)
# How it was run: as §1
# PUM1 PUF domain R4-DYS = PUM1 PUF domain R4-DYS (Homo sapiens, UniProt Q14671 828-1176, N971D;H972Y;Q975S)
# How it was run: as §1
# PUM1 PUF domain R8-AWQ = PUM1 PUF domain R8-AWQ (Homo sapiens, UniProt Q14671 828-1176, N1122A;Y1123W)
# How it was run: as §1
# PUM1 PUF domain R3-DWQ = PUM1 PUF domain R3-DWQ (Homo sapiens, UniProt Q14671 828-1176, C935D;R936W)
# How it was run: as §1
# PUM1 PUF domain R1-RRE = PUM1 PUF domain R1-RRE (Homo sapiens, UniProt Q14671 828-1176, S863R;Q867E)
# How it was run: as §1
# PUM1 PUF domain R1-MPR = PUM1 PUF domain R1-MPR (Homo sapiens, UniProt Q14671 828-1176, S863M;R864P;Q867R)
# How it was run: as §1
# PUM1 PUF domain R1-KNI = PUM1 PUF domain R1-KNI (Homo sapiens, UniProt Q14671 828-1176, S863K;R864N;Q867I)
# How it was run: as §1
# PUM1 PUF domain R5-GSK = PUM1 PUF domain R5-GSK (Homo sapiens, UniProt Q14671 828-1176, C1007G;R1008S;Q1011K)
# How it was run: as §1
# PUM1 PUF domain R7-CTR = PUM1 PUF domain R7-CTR (Homo sapiens, UniProt Q14671 828-1176, S1079C;N1080T;E1083R)
# How it was run: as §1
# PUM1 PUF domain R7-EPD = PUM1 PUF domain R7-EPD (Homo sapiens, UniProt Q14671 828-1176, S1079E;N1080P;E1083D)
# How it was run: as §1
# PUM1 PUF domain R7-QGG = PUM1 PUF domain R7-QGG (Homo sapiens, UniProt Q14671 828-1176, S1079Q;N1080G;E1083G)
# How it was run: as §1
# PUM1 PUF domain R1-KCQ = PUM1 PUF domain R1-KCQ (Homo sapiens, UniProt Q14671 828-1176, S863K;R864C)
# How it was run: as §1
# PUM1 PUF domain R6-IFN = biological target: T1, PUM1 PUF domain R6-IFN (Homo sapiens, UniProt Q14671 828-1176, N1043I;Y1044F;Q1047N)
# T1 sequence: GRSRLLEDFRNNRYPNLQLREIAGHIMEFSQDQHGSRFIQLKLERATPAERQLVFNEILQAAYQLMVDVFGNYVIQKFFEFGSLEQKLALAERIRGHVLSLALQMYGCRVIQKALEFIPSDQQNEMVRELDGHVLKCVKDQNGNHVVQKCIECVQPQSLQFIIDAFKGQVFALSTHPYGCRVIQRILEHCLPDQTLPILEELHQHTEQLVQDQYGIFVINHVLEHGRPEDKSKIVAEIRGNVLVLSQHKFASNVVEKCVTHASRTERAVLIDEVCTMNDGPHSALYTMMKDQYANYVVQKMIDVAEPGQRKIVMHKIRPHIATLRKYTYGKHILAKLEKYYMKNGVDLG
# How it was run: as §1
# PUM1 PUF domain R8-CYC = PUM1 PUF domain R8-CYC (Homo sapiens, UniProt Q14671 828-1176, N1122C;Q1126C)
# How it was run: as §1
# PUM1 PUF domain R2-LHR = PUM1 PUF domain R2-LHR (Homo sapiens, UniProt Q14671 828-1176, N899L;Y900H;Q903R)
# How it was run: as §1
sequence,measurement,setting,value
GGCUAGAACUAGUGGAUCCCCCGGCGCCCGGCGGCUCGAGCCCGGGUAAGUGUAAGUAGUCUGCAUGCCGCCGGGCGCCAUGCCUGCAGGUCGACUCUAGAAAACAUG,binding signal,PUM1 PUF domain R3-LWL,4.64 log2 enrichment (interaction score)
same,binding signal,PUM1 PUF domain R3-EWR,0.97 log2 enrichment (interaction score)
same,binding signal,PUM1 PUF domain R3-APR,1.67 log2 enrichment (interaction score)
same,binding signal,PUM1 PUF domain R3-GRC,0.66 log2 enrichment (interaction score)
GGCUAGAACUAGUGGAUCCCCCGGCGCCCGGCGGCUCGAGCCCGGGUAAGGGUAAAUAGUCUGCAUGCCGCCGGGCGCCAUGCCUGCAGGUCGACUCUAGAAAACAUG,binding signal,PUM1 PUF domain R8-RYQ,2.37 log2 enrichment (interaction score)
GGCUAGAACUAGUGGAUCCCCCGGCGCCCGGCGGCUCGAGCCCGGGUAAGUGUCAAUAGUCUGCAUGCCGCCGGGCGCCAUGCCUGCAGGUCGACUCUAGAAAACAUG,binding signal,PUM1 PUF domain R5-TPR,5.18 log2 enrichment (interaction score)
GGCUAGAACUAGUGGAUCCCCCGGCGCCCGGCGGCUCGAGCCCGGGUAAGUGUAAAUAGUCUGCAUGCCGCCGGGCGCCAUGCCUGCAGGUCGACUCUAGAAAACAUG,binding signal,PUM1 PUF domain R4-DYS,4.45 log2 enrichment (interaction score)
same,binding signal,PUM1 PUF domain R3-LWL,2.69 log2 enrichment (interaction score)
same,binding signal,PUM1 PUF domain R8-RYQ,4.32 log2 enrichment (interaction score)
same,binding signal,PUM1 PUF domain R8-AWQ,3.01 log2 enrichment (interaction score)
same,binding signal,PUM1 PUF domain R3-APR,2.66 log2 enrichment (interaction score)
same,binding signal,PUM1 PUF domain R3-GRC,3.23 log2 enrichment (interaction score)
GGCUAGAACUAGUGGAUCCCCCGGCGCCCGGCGGCUCGAGCCCGGGUAAGUGUAAUUAGUCUGCAUGCCGCCGGGCGCCAUGCCUGCAGGUCGACUCUAGAAAACAUG,binding signal,PUM1 PUF domain R3-LWL,4.13 log2 enrichment (interaction score)
same,binding signal,PUM1 PUF domain R3-EWR,3.22 log2 enrichment (interaction score)
same,binding signal,PUM1 PUF domain R3-APR,2.28 log2 enrichment (interaction score)
same,binding signal,PUM1 PUF domain R3-DWQ,4.15 log2 enrichment (interaction score)
same,binding signal,PUM1 PUF domain R3-GRC,1.22 log2 enrichment (interaction score)
GGCUAGAACUAGUGGAUCCCCCGGCGCCCGGCGGCUCGAGCCCGGGUAAGUGUAAAUGGUCUGCAUGCCGCCGGGCGCCAUGCCUGCAGGUCGACUCUAGAAAACAUG,binding signal,PUM1 PUF domain R1-RRE,2.12 log2 enrichment (interaction score)
GGCUAGAACUAGUGGAUCCCCCGGCGCCCGGCGGCUCGAGCCCGGGUAAGUGUAUAUAGUCUGCAUGCCGCCGGGCGCCAUGCCUGCAGGUCGACUCUAGAAAACAUG,binding signal,PUM1 PUF domain R4-DYS,7.01 log2 enrichment (interaction score)
GGCUAGAACUAGUGGAUCCCCCGGCGCCCGGCGGCUCGAGCCCGGGUAAGUGUAAAUCGUCUGCAUGCCGCCGGGCGCCAUGCCUGCAGGUCGACUCUAGAAAACAUG,binding signal,PUM1 PUF domain R1-MPR,2.06 log2 enrichment (interaction score)
same,binding signal,PUM1 PUF domain R1-KNI,4.2 log2 enrichment (interaction score)
same,binding signal,PUM1 PUF domain R1-RRE,3.92 log2 enrichment (interaction score)
GGCUAGAACUAGUGGAUCCCCCGGCGCCCGGCGGCUCGAGCCCGGGUAAGUGUACAUAGUCUGCAUGCCGCCGGGCGCCAUGCCUGCAGGUCGACUCUAGAAAACAUG,binding signal,PUM1 PUF domain R4-DYS,5.76 log2 enrichment (interaction score)
GGCUAGAACUAGUGGAUCCCCCGGCGCCCGGCGGCUCGAGCCCGGGUAAGUGUUAAUAGUCUGCAUGCCGCCGGGCGCCAUGCCUGCAGGUCGACUCUAGAAAACAUG,binding signal,PUM1 PUF domain R5-GSK,2.59 log2 enrichment (interaction score)
GGCUAGAACUAGUGGAUCCCCCGGCGCCCGGCGGCUCGAGCCCGGGUAAGUUUAAAUAGUCUGCAUGCCGCCGGGCGCCAUGCCUGCAGGUCGACUCUAGAAAACAUG,binding signal,PUM1 PUF domain R7-CTR,2.95 log2 enrichment (interaction score)
same,binding signal,PUM1 PUF domain R7-EPD,3.42 log2 enrichment (interaction score)
same,binding signal,PUM1 PUF domain R7-QGG,3.51 log2 enrichment (interaction score)
GGCUAGAACUAGUGGAUCCCCCGGCGCCCGGCGGCUCGAGCCCGGGUAAGUGUAAAUUGUCUGCAUGCCGCCGGGCGCCAUGCCUGCAGGUCGACUCUAGAAAACAUG,binding signal,PUM1 PUF domain R1-MPR,3.08 log2 enrichment (interaction score)
same,binding signal,PUM1 PUF domain R1-KCQ,3.28 log2 enrichment (interaction score)
same,binding signal,PUM1 PUF domain R1-RRE,2.91 log2 enrichment (interaction score)
GGCUAGAACUAGUGGAUCCCCCGGCGCCCGGCGGCUCGAGCCCGGGUAAGUGAAAAUAGUCUGCAUGCCGCCGGGCGCCAUGCCUGCAGGUCGACUCUAGAAAACAUG,binding signal,PUM1 PUF domain R6-IFN,5.05 log2 enrichment (interaction score)
GGCUAGAACUAGUGGAUCCCCCGGCGCCCGGCGGCUCGAGCCCGGGUAAGCGUAAAUAGUCUGCAUGCCGCCGGGCGCCAUGCCUGCAGGUCGACUCUAGAAAACAUG,binding signal,PUM1 PUF domain R8-CYC,2.77 log2 enrichment (interaction score)
same,binding signal,PUM1 PUF domain R8-AWQ,2.11 log2 enrichment (interaction score)
GGCUAGAACUAGUGGAUCCCCCGGCGCCCGGCGGCUCGAGCCCGGGUAAGUGUAAAAAGUCUGCAUGCCGCCGGGCGCCAUGCCUGCAGGUCGACUCUAGAAAACAUG,binding signal,PUM1 PUF domain R2-LHR,3.5 log2 enrichment (interaction score)
